# From PubChem BioAssay AID2599 (Sanford-Burnham Center for Chemical Genomics, 2010)
# Out of some 330,000 compounds screened, about 5,800 (1.8%) were called active. Many of the other results were omitted from the sample, so actives are more common in it than they were. A number with no mark means an inactive call.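 How the source made its calls: active means inhibition above about 50% at the single tested dose (limit read from the data); inactive means the rest.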
# Molecular target: Sentrin-specific protease 6 (Homo sapiens) (UniProt Q9GZR1)
# Assay: inhibition of human SENP6 catalytic domain – biochemical, luminescence, uHTS, primary screen (AID 2599);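 further: plate controls were DMSO wells with enzyme for no effect and DMSO wells lacking enzyme for full effect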
# Conditions: Recombinant SENP6 catalytic domain, aminoluciferin luminescence; at 10 µM; active compounds read high
# Sequence of Sentrin-specific protease 6 (Homo sapiens) (Q9GZR1 628-1112 limits assumed): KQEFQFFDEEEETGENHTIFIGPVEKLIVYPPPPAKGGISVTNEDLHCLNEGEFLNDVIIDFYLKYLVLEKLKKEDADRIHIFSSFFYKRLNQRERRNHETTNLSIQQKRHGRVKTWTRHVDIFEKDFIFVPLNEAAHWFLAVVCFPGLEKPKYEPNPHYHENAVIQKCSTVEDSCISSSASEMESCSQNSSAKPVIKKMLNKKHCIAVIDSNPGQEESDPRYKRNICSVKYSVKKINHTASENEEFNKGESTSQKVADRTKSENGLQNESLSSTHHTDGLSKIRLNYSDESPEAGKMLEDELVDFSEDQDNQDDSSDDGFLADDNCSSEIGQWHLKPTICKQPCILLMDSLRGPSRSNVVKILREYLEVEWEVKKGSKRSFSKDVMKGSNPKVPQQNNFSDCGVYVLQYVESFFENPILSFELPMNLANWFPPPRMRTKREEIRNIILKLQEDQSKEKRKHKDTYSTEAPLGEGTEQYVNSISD
row,Compound,inhibition
1,CC(=NCc1ccco1)C1=C(O)c2ccccc2C1=O,18.6%
2,COc1cc(/C=C/C(=O)OCC(=O)N2CCOCC2)ccc1OCC#N,2.81%
3,O=C(NCC1CCCO1)c1ccc(S(=O)(=O)Nc2ccc(F)cc2)cc1 (stereo not given),-0.148%
4,FC(F)(F)c1ccnc(Oc2ccc(C3=NCCS3)cc2)c1,74.8% (active)
5,CC1(c2ccc(Cl)cc2)NC(=O)N(CC(=O)c2ccc3c(c2)OCO3)C1=O (stereo not given),-6.26%
6,O=C1CSc2ccc(C(=O)NCc3ccccn3)cc2N1,0.274%
7,CN1C(=O)/C(=N/OC(=O)c2ccccc2Br)c2ccccc21,20.2%
8,O=c1ccc2cc(S(=O)(=O)Nc3ccccc3F)ccc2o1,16.4%
9,CC(C)OCCCNC(=O)c1ccc(C2SCC(=O)N2Cc2ccco2)cc1 (stereo not given),-6.37%
10,N=c1oc2ccccc2cc1C(=O)NCc1ccccc1,-3.97%
11,Cc1nc(-c2ccc([N+](=O)[O-])cc2)c(-c2ccccc2)o1,-20.8%
12,Cc1ccc(F)c(NC(=O)CCc2ccccc2)c1,51.3% (active)
13,CC1CCN(C(=O)c2ccc(CSc3ccc(Cl)cc3)cc2)CC1,15.6%
14,Cc1nc2ccc(C(=O)N/N=C/c3ccc(O)cc3)cc2[nH]1,-6.89%
15,CCc1cccc(NC(=O)COC(=O)C2CCN(c3ccc(C(F)(F)F)cn3)CC2)c1,33.7%
16,CC(Sc1nnc(COc2ccccc2)n1-c1ccccc1)C(=O)O (stereo not given),-16.5%
17,CCc1nnc(NC(=O)CSc2nnnn2-c2cccc(C(C)=O)c2)s1,-12.9%
18,COc1ccc(OC)c(S(=O)(=O)N2CCCC(C(=O)NCCc3ccccc3)C2)c1 (stereo not given),-9.45%
19,CCC(CO)Oc1cc(NCc2ccccc2)c2ncn(C3CCCC3)c2c1 (stereo not given),1.75%
20,CCOC(=O)C(C)N(c1ccccc1Cl)S(C)(=O)=O (stereo not given),14.8%
21,Cc1cccc(OCC(=O)Nc2ccccc2F)c1,56.4% (active)
22,COc1ccccc1N=Cc1c(O)c2ccccc2oc1=O,81% (active)
23,CC1(C)CC(=O)C=C(NCc2ccncc2)C1,11.9%
24,COc1cc(OC)cc(C(=O)OCC(=O)Nc2ccc(F)cc2F)c1,3.41%
25,CC(C)[C@H](NC(=O)N1CC(=O)Nc2ccccc21)C(=O)N[C@@H](Cc1c[nH]c2ccccc12)C(=O)O,-5.26%

row,Compound,inhibition
1,CCCc1ccc(-c2c(C)sc(NC(=O)c3ccnn3C)c2C#N)cc1,-0.479%
2,O=C(/C=C/NCc1ccc(F)cc1)c1ccccc1,-0.568%
3,O=C(Nc1c2c(nn1-c1cccc(Cl)c1)CS(=O)(=O)C2)c1cccs1,-6.08%
4,O=C(Nc1nnc(CCOCCOCCc2nnc(NC(=O)c3ccco3)s2)s1)c1ccco1,14.7%
5,Cc1ccc(NC(=O)CN(C)CC(=O)Nc2cccc(F)c2)cc1[N+](=O)[O-],-3.74%
6,Cc1cccc(C(=O)OCC(=O)Nc2ccc(F)cc2)c1,-14%
7,COC(=O)c1c(C)oc(C)c1S(=O)(=O)NCc1ccc(Cl)cc1,-15.4%
8,COc1ccc(CNC(=O)COc2ccccc2C(=O)c2cnn(-c3ccccc3)c2)cc1OC,82.5% (active)
9,CCC(=O)Nc1ccc2nn(-c3ccc(F)cc3)nc2c1,76.9% (active)
10,COc1cc2ccccc2cc1C(=O)N1CCOCC1,5.76%
11,CSC1=N/C(=C\C=C\c2cccs2)C(=O)S1,77.8% (active)
12,COc1ccc(N2C(=O)CCC(C(=O)Nc3ccccn3)C2c2ccc(OC)c(OC)c2)cc1 (stereo not given),-4.43%
13,O=C(Nc1ccc2c(c1)CCC2)c1cccc(S(=O)(=O)Nc2ccccc2Cl)c1,58.9% (active)
14,COc1ccc(NC(=O)Nc2cccc3cccnc23)cc1,80.7% (active)
15,CCn1nnnc1SCC(=O)c1ccc(C)cc1C,16%
16,CCOC(=O)c1cccnc1NC(=O)c1ccncc1,-2.78%
17,CCOC(=O)[C@H]1[C@H]2COc3cc(OC)ccc3[C@@H]2N2C(=O)CN(Cc3ccc(Cl)cc3)C(=O)[C@@]12C,-7.07%
18,COc1ccccc1NC(=O)c1cc(Cl)nc2ccccc12,-4.88%
19,CC(C)CN(C(=O)COC(=O)c1ccc2ccccc2c1)c1c(N)n(Cc2ccccc2)c(=O)[nH]c1=O,-9.38%
20,Cc1cccc(NC(=O)Nc2ccc3c(c2)OCO3)n1,-17.4%
21,CCOc1ccc(-c2nnc(-c3ccco3)o2)cc1,85% (active)
22,O=S(=O)(NC1CCCCC1)c1ccc(F)c2ccccc12,-13.8%
23,Cc1c(C(N)=O)sc2ncn(CCOc3ccccc3)c(=O)c12,-16.1%
24,O=c1/c(=C/c2ccc(CNS(=O)(=O)c3ccccc3)o2)sc2n1CCN=2,3.24%
25,Cc1ccc2cc3cc(C(=O)N4CCCCCC4)oc3nc2c1,57.1% (active)
